# Results published in publication PMC5540273 (PLoS ONE, 2017).
# Test system: T1, PRKR
# T1 construct: gene EIF2AK2
# Details: concentration: 1 μM,replicates: in singlicate; n = 1
# 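Also: KINOMEscan kinase panel screen.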
row,Compound,%Inh [%]
1,CNC(=O)c1ccccc1Sc1ccc2c(/C=C/c3ccccn3)n[nH]c2c1,0
2,O=C(NCCNc1ccnc(NCc2ccc(F)cc2)n1)c1cc2ccccc2s1 [GSK1379944],0
3,CN(C)CCOc1ccc(-c2cc(-c3c[nH]nc3-c3ccccn3)ccn2)cc1 [GW835314],0
4,Cc1cc(C(=O)Nc2ccc(Oc3ccc4nc(NC(=O)C5CC5)cn4n3)cc2)nn1-c1ccccc1,18
5,Cc1ccc(-n2nc(C(C)(C)C)cc2NC(=O)Nc2ccc(OCCN3CCOCC3)c3ccccc23)cc1 [GW839464],8
6,CCN(CC)CCCCNc1ncc2cc(-c3c(Cl)cccc3Cl)c(NC(=O)NC(C)(C)C)nc2n1,0
7,CCN(CC)CCOc1ccc(Nc2ncc3cc(-c4c(Cl)cccc4Cl)c(=O)n(C)c3n2)cc1 [SB-601273],18
8,Cc1cc2cn[nH]c2cc1-c1cccc2c(N)c(C(N)=O)nnc12,2
9,CC(C)Nc1cc(-c2ccc3c(N)n[nH]c3c2)nc(N)n1 [GSK2221681],0
10,C[C@@H](Oc1cc(-c2cnn(C3CCNCC3)c2)cnc1N)c1c(Cl)ccc(F)c1Cl,26
11,Cl.Cl.Nc1nc(-c2ccc3c(N)n[nH]c3c2)cc(N2CCCC(NC(=O)c3ccccc3)C2)n1 (stereo not drawn) [GSK2286775],5
12,CC(C)N1C(=O)Cc2cc(Nc3ncc(C(F)(F)F)c(NCc4cccc(S(C)(=O)=O)c4)n3)ccc21,0
13,Cl.Cl.NC[C@H](Cc1ccc(C(F)(F)F)cc1)NC(=O)c1cc(Br)c(-c2ccnc3[nH]ccc23)s1 [GSK1487252],0
14,C[C@@H]1CCN(C(=O)CC#N)C[C@@H]1N(C)c1ncnc2[nH]ccc12,0
15,CN(C)CC(O)COc1ccc(Nc2nccc(-c3cnn4nc(N5CCOCC5)ccc34)n2)cc1 (stereo not drawn) [GW767488],59
16,Cc1occc1-c1nc(N)c(OC[C@@H](N)Cc2c[nH]c3ccccc23)cc1-c1cc2c(C)n[nH]c2cn1 [GSK1660450],0
17,Cc1ccc2c(-c3ccncc3)c(-c3ccc(F)cc3)nn2c1.Cl [GW461484],0
18,C[C@H]1Oc2cc(cnc2N)-c2c(nn(C)c2C#N)CN(C)C(=O)c2ccc(F)cc21,0
19,NC(=O)c1cc(-c2ccccc2)cc2c(C3CCNCC3)c[nH]c12 [GSK301362],0
20,C=CC(=O)Nc1cc2c(Nc3ccc(F)c(Cl)c3)ncnc2cc1OCCCN1CCOCC1 [GW781483],0
21,CCn1c(-c2nonc2N)nc2c(C#CC(C)(C)O)nc(OCCN)cc21.Cl.Cl [GSK902056],0
22,Cc1n[nH]c2ccc(-c3cc(OC[C@@H](N)Cc4ccccc4)cnc3-c3ccoc3)cc12.O=C(O)C(F)(F)F.O=C(O)C(F)(F)F [GSK507358],4
23,Cl.Cl.NC[C@H](CC1CCCCC1)NC(=O)c1cc(Br)c(-c2ccnc3[nH]ccc23)s1 [GSK1581427],0
24,COc1ccc(C[C@@H](CN)NC(=O)c2cc(Br)c(-c3ccnc4[nH]ccc34)s2)cc1.Cl.Cl [GSK1389063],1
25,Cl.Oc1cc(-c2nc(-c3ccccc3)[nH]c2-c2ccncc2)ccc1Cl [SB-386023],0
26,Nc1nc(Nc2ccccc2)cc(-c2ccc3c(N)n[nH]c3c2)n1 [GSK2225749],3
27,O=C(NCCCN1CCOC1=O)c1cnc(NCc2cc(Cl)ccc2Cl)nc1NC1CCCC1,4
